Screens: PubChem, National Center for Advancing Translational Sciences (NCATS)
AMA1 RON2 block: AMA1-RON2 (P. falciparum) interaction inhibition | AlphaScreen AMA1-biotinylated RON2 peptide binding | Potency, µM (series often up to 58.2 µM), actives largely listed as inhibitors | 360,000 compounds, 0.2% hits; also: nearly all actives have a fitted effect of over 45% in size
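AMA1 (3D7) with his tag at 25 nM final met compounds first, then biotinylated RON2 peptide at 25 nM; detection used donor plus acceptor beads, 10 µg/mL apiece, read by AlphaScreen after 30 min at room temperature.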
RE007 growth inh: less growth of the S. pombe RE007 Vpr strain | S. pombe RE007 Vpr strain, BacTiter-Glo ATP luminescence, 24 h | Potency, µM (titrated, usually from 92.2 µM), actives largely listed as inhibitors | 360,000 compounds, 0.21% hits; active = well fitted falling curve with a large enough effect; inconclusive = small, poorly fitted or top-dose-only effect; inactive = no such curve, though single readings can be large or run the other way; also: nearly all actives have a fitted effect of over 50% in size
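Fission yeast strain RE007, carrying one chromosomally integrated HIV-1 vpr copy, was seeded at OD 0.01 in PMG+AL medium with 23 nL pinned compound. After 24 h at 30 °C and 99% humidity, viability was read by BacTiter-Glo luminescence.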
TbPYK inhibitor: blocks Trypanosoma brucei pyruvate kinase; AID 624173; Potency, µM (highest dose often 76.8 µM), actives largely listed as inhibitors; TbPYK enzyme, Kinase-Glo Plus ATP luminescence, 45 min; 410,000 compounds, 0.12% hits; Q57TT1; also: nearly all actives have a fitted effect of over 50% in size
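TbPYK + substrate in 50 mM TEA pH 7.2, 100 mM KCl, 10 mM MgCl2, 0.05% BSA, 0.01% Tween-20; cpd pinned; ADP 130 uM final; 45 min RT; Kinase-Glo Plus 10 min; luminescence endpoint.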
NS1 function inh: inhibitors of influenza NS1 protein function. Potency, µM (top dose mostly 46.1 µM). AID 2326. 270,000 compounds, 0.4% hits; calls by dose curve; also: actives are rising curves; nearly all actives have a fitted effect of over 50% in size
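A cell-based growth assay was used: compounds that relieve NS1-induced slow growth of budding yeast raise OD600. Assay medium was yeast nitrogen base with ammonium sulphate and -URA supplement, pH 6.0, with 2% galactose.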
LmPK inh: inhibitors of Leishmania mexicana pyruvate kinase | purified LmPK, Kinase-Glo ATP luminescence, 1 h | 290,000 compounds, 0.37% hits | Potency, µM (doses to about 57.5 µM), most hits filed as inhibitors
Target sequence (Q27686 whole entry, looked up): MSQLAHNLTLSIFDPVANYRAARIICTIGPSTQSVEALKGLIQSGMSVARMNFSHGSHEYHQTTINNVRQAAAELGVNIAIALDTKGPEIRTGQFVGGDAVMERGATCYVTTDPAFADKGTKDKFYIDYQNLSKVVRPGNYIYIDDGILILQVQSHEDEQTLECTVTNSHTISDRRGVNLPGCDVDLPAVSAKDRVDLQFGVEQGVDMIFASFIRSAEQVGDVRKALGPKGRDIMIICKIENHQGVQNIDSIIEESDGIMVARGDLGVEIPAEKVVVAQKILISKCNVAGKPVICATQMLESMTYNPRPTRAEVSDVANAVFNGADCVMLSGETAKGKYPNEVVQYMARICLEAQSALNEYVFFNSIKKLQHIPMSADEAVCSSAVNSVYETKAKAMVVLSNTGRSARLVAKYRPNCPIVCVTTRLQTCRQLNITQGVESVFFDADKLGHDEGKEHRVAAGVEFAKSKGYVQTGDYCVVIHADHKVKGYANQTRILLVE
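Purified LmPK (0.1 nM) with 0.5 mM PEP and 0.1 mM ADP in imidazole buffer pH 7.2 with MgCl2/KCl, 1 h at room temperature. ATP formed was read by luciferase luminescence and normalized to no-enzyme and uninhibited controls.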
A number is an active result; - = inactive; ? = inconclusive; . = not tested or not shown; [ ] = dose if it differs, or a comment. Only some compounds are listed: those with a hit (about 0.92% of all), similar ones and a draw of the others. Unless noted, calls follow the shape of the dose curve; as a rule, active = well fitted curve in the direction sought with a large enough effect; inconclusive = small, poorly fitted or top-dose-only effect, or another doubt; inactive = no such curve, though single readings can be large; an effect the other way counts as inactive or inconclusive.

SMILES	AMA1 RON2 block	RE007 growth inh	TbPYK inhibitor	NS1 function inh	LmPK inh
Cc1cc(C)c(SSc2nnnn2-c2ccccc2)c(C)c1	-	-	3.55µM	.	.
Cc1cccc(C(=O)OCC(=O)N2CCCC2=O)c1O	-	2µM	-	.	.
O=C1/C(=C/c2ccco2)CCc2ccccc21	-	?	?	-	12.6µM
Cc1ccccc1C(=O)Nc1ccc(C(=O)N2CCCC(O)c3cc(Cl)ccc32)c(C)c1 (stereo unspecified)	.	.	-	.	.
CC(N)C(=O)NCC(=O)NC1CSSCC(C(=O)O)NC(=O)C(CO)NC(=O)C(C(C)O)NC(=O)C(Cc2ccccc2)NC(=O)C(C(C)O)NC(=O)C(CCCCN)NC(=O)C(Cc2c[nH]c3ccccc23)NC(=O)C(Cc2ccccc2)NC(=O)C(Cc2ccccc2)NC(=O)C(CC(N)=O)NC(=O)C(CCCCN)NC1=O (stereo unspecified)	.	.	-	.	.
On1ccccc1=S	-	4.47µM	?	.	.
O=S(=O)(c1cccc(-c2n[nH]c(=S)n2C2CCCC2)c1)N1CCOCC1	-	-	6.31µM	.	-[11.5 µM]
O=P(O)(O)CCP(=O)(O)O	.	.	.	-	.
O=C(O)c1c(-c2c3ccc(=O)cc-3oc3cc(O)ccc23)cc2ccccc2c1-c1ccccc1	.	.	.	-	.
COc1ccc(C(=O)NCc2ccc3c(c2)cc(C)n3C)cc1OC	-	-	-	.	-
CC(C)C[C@@H](NC(=O)[C@H](Cc1ccccc1)NC(=O)c1cnccn1)B(O)O	.	.	-	.	.
Cc1ccc(C(=O)N/C(=C\c2ccco2)C(=O)NCCCn2ccnc2)cc1C	17µM	-	-	?	-
CCn1c(CSc2nc3ccccc3s2)n[nH]c1=S	-	-	?	-	?
CN(C)c1ccc(CNC(=O)C2(C)Cc3c(-c4ccc(N(C)C)cc4)ccnc3O2)cc1 (stereo unspecified)	11.2µM	-	-	.	.
CC1(OC(=O)C2CCCC2)C(=O)C=C2C=C(c3ccsc3)N(c3ccc(CO)cc3)C=C2C1=O (stereo unspecified)	.	.	.	.	-[11.5 µM]
O=C(/C=C\Nc1ccc2c(c1)OCO2)c1ccccn1	-	-	-	-	3.5µM
N[C@H](Cc1ccc(O)c(O)c1)C(=O)O	.	.	.	-	.
COc1ccc2c(c1)CC/C(=C/c1ccco1)C2=O	?	-	-	-	?
O=[N+]([O-])c1cccc(/C=N\Nc2ccc3ccccc3n2)c1O	.	.	.	-	.
Cc1cc(C)c(S(=O)(=O)Nc2cc(SCC(=O)O)c(O)c3ccccc23)cc1C	-	-	10µM	-	20µM
O=C(O)c1ccc(N=Nc2c(O)[nH]c3ccccc23)cc1	-	?	-	-	14µM
O=C1/C(=C/c2ccncc2)CCc2ccccc21	-	?	?	-	12.6µM
O=C(O)/C=C/C(=O)c1ccc2c(c1)CCc1ccccc1-2	-	?	35µM	.	.
CC(C)(C)OC(=O)N1CCC(c2c(C(=O)N3CCN(c4ccccn4)CC3)cnn2-c2ccccc2Cl)CC1	.	.	-[15.4 µM]	.	.
O=C1CC(N2CCCN(C3CC(=O)N(c4ccc(F)cc4)C3=O)CC2)C(=O)N1c1ccc(F)cc1 (stereo unspecified)	-	4.5µM	-	-	-
SMILES	AMA1 RON2 block	RE007 growth inh	TbPYK inhibitor	NS1 function inh	LmPK inh
O=C1c2cccc3cccc(c23)C(=O)C1(O)O	-	-	7.08µM	.	.
Cc1ccc(C=C2C(=O)c3ccccc3C2=O)o1	-	-	?	-	4.5µM
COc1ccc(-c2cc(C(=O)Nc3ccccc3O)c3ccccc3n2)cc1OC	-	-	-	-	-
Cc1cc(O)c(Oc2cc(C)cc(O)c2O)c(O)c1	4.47µM	-	-	-	-
CCc1cccc(CC)c1-n1nnc2c(sc3nc(C)cc(C)c32)c1=O	.	.	-	.	.
O=C(/C=C\Nc1ccc2c(c1)OCO2)c1cccs1	?	?	?	-	11µM
Clc1cc(Cl)c(OCC#CI)cc1Cl	.	.	-	.	.
COc1ccc2[nH]c3c(=O)n(CCCCC(=O)N4CCCC4)c(=S)[nH]c3c2c1	-	-	?	?	2µM
CC/C=C(/C(=O)N[C@@H]1C(=O)N2C(C(=O)OCOC(=O)C(C)(C)C)=C(COC(N)=O)CS[C@H]12)c1csc(N)n1	.	.	-	.	.
Cc1cc(C(C)(C)C)c(O)c(C(C)(C)C)c1	-	-	-	-	-
C[C@H]1Cc2c(-c3ccccc3)nc3c(c2CO1)CN(S(=O)(=O)c1ccc(C#N)cc1)CC3	.	.	.	.	-[11.5 µM]
c1ccc2c(c1)-c1cccc3cccc-2c13	-	-	-	.	.
O=C(/C=C/c1ccc2c(c1)OCCO2)c1ccccc1	-	?	-	-	12.6µM
CN(C)c1ccc(Cc2ccc(N(C)C)cc2)cc1	14.1µM	?	-	.	.
COc1ccc(N2c3ccccc3CN(Cc3ccccc3)[C@@H](C)[C@H]2Cc2cccnc2)cc1	14µM	-	-	.	.
Cc1ccc(C=C2C(=O)c3ccccc3C2=O)s1	?	?	-	-	13µM
Clc1ccc(-c2cnnc(-c3ccccn3)n2)cc1	10µM	?	-	.	.
CC(C)CS(=O)(=O)c1oc(-c2ccc(F)cc2)nc1S(=O)(=O)c1ccccc1	.	.	-	.	.
C/C(=N/NC(=O)c1ccoc1C)c1ccc(NC(=O)C2CCCC2)cc1	-	-	-	-	-
CCCNC(=O)c1nnsc1S(=O)c1ccc(Cl)cc1 (stereo unspecified)	-	3.55µM	-	.	-
Cc1ccc(-c2cn(C[C@H]3CC[C@@H]([C@@H]4CC[C@H](Cn5cc(-c6ccc(C)cc6)nn5)O4)O3)nn2)cc1	-	-	-	-	-
Cc1cccc(-c2nn(C(=S)Nc3ccccc3)cc2-c2ccnc3ccccc23)n1	.	.	-	.	.
Cc1ccc(/C=C2/C(=O)c3ccc(C(=O)O)cc3C2=O)o1	-	-	?	-	-
CCc1cnc2c(c1SCC(=O)N1CCCCC1)c(=O)n(C)c(=O)n2C	.	.	-	.	.
CN(C)c1ccc(CNc2ccc3c(c2)ncn3C)cc1	26.7µM	-	-	-	-
SMILES	AMA1 RON2 block	RE007 growth inh	TbPYK inhibitor	NS1 function inh	LmPK inh
COc1ccc(NC(=O)N2CCc3nc(-c4ccc(OC)cc4C)c4c(c3C2)CO[C@@H](c2ccccc2)C4)cc1	.	.	.	.	-[11.5 µM]
CC1(OC(=O)C2CCCC2)C(=O)C=C2C=C(c3ccsc3)OC=C2C1=O (stereo unspecified)	-	-	-	-	-
COC(=O)C1=C(C(=O)OC)[C@@H]2Nc3ccccc3[C@@]23C[C@@H](C(=O)OC)N(S(=O)(=O)c2ccc4c(c2)OCCN4C)C3=N1	.	.	.	.	-[11.5 µM]
CCCNC(=O)c1nnsc1S(=O)(=O)c1ccc(Cl)cc1	-	11.2µM	-	.	-
CC1(OC(=O)CCc2ccccc2)C(=O)C=C2C=C(c3ccsc3)OC=C2C1=O (stereo unspecified)	.	.	.	1.26µM	-
COc1ccc2c(c1)sc1nc(-c3ccccc3)cn12	-	?	?	-	12.6µM
CC(=O)O[C@]1(C(C)=O)CC[C@H]2C3C=C(Cl)C4=CC(=O)[C@@H]5C[C@H]5[C@]4(C)C3CC[C@@]21C (stereo partly specified)	.	.	.	-	.
Nc1ccccc1C(=O)/C=C/c1ccc2c(c1)OCO2	?	?	-	-	14.1µM
CC1CN(CCCCOc2cccc(Oc3ccccc3)c2)CC(C)O1 (stereo unspecified)	-	-	-	-	-
c1ccc(OCc2nc3ccccc3[nH]2)cc1	-	-	-	-	11.2µM
CCCCN(C)C(=O)c1cc2cc3ccc(OC)cc3nc2s1	-	?	?	-	14.1µM
COCC(=O)N1C[C@H]2CON(C)[C@H]2C[C@H]1c1ccc(N2CCCCC2)cc1	-	-	-	.	.
O=C(Nc1ccc2c(c1)OCCO2)c1cccs1	-	-	-	-	?
